In PubChem BioAssay AID651871 (Sanford-Burnham Center for Chemical Genomics, 2012):

Tested on: HL-1
Experiment: protection of cardiomyocytes from stress damage, SAR follow-up, cell-based, panel, H9c2 and HL-1, ATP luminescence, set 2 (AID 651871);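 also: cells exposed to stressor for 2 h before ATP readout; reference of the scale not given here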
Settings: H9c2/HL-1 cardiomyocytes, 2-deoxyglucose stress, with 2-deoxyglucose, run 10, at 19.8 µM (top of the series)

For `COc1ccc2c(c1OC)C(=O)N1c3ccccc3C(=O)N(Cc3cccc(Cl)c3Cl)C21` (stereo unspecified), which activity (protection/inhibition) is on record?
Its activity (protection/inhibition) is 33.5%.
